The OligoGym collection
Further: reference of the scale not given here.

Each sequence was assayed against TAAR8 (assay: pooled miR-30 sensor sort-seq; sequence = guide strand). Conditions: shRNA.
TATAAGAAAAATCTTACTGTAA showed a sensor-assay potency score (higher = more potent) of -0.203. TAATGGTTGATGAACTAGCCTT showed a sensor-assay potency score (higher = more potent) of -0.64. In the case of TAATAAGCACTCCAACAGCAAA, the sensor-assay potency score (higher = more potent) is reported as -1.57. In the case of AAATCTATCAACACCCAGCCTT, the sensor-assay potency score (higher = more potent) is reported as -0.587. For TAATATATCAACTGTATACGGT, the sensor-assay potency score (higher = more potent) was -0.194. With TTAGCTATAAGAAAAATCTTAC the sensor-assay potency score (higher = more potent) was -0.74. With TCAATTAATATATCAACTGTAT the sensor-assay potency score (higher = more potent) was -0.769.

What follows are sequences tested against TAC4 in the same assay as above. Conditions: shRNA.
TCTCTGCCTTTTTTTCTCCTTG was tested, and the sensor-assay potency score (higher = more potent) was -0.948. TGCAGCTGGAGCTGAATGCTGG was tested, and the sensor-assay potency score (higher = more potent) was -1.1. Sequence TTCCTCTCCACCATCACCTGCC has a sensor-assay potency score (higher = more potent) of 0.531. TCTGTGAACAGGCTTCTCTTGC showed a sensor-assay potency score (higher = more potent) of -0.505. For TCATCCTCTCTGCCTTCTGTGA, the sensor-assay potency score (higher = more potent) was -1.57. TATGCTTTTTTTCTCCTTGGCT gave a sensor-assay potency score (higher = more potent) of -0.257. TGCTTCAGTGCTGAGTGTCTGT showed a sensor-assay potency score (higher = more potent) of -0.405. TGAACAGGCTTCTCTTGCCCAG was tested, and the sensor-assay potency score (higher = more potent) was -1.26. In the case of TTCTGTGAACAGGCTTCTCTTG, the sensor-assay potency score (higher = more potent) is reported as -0.693. For TGCTTTTTTTCTCCTTGGCTGG, the sensor-assay potency score (higher = more potent) was -1.36. TTTTTTTCTCCTTGGCTGGATC showed a sensor-assay potency score (higher = more potent) of -1.14. Work on TCTGCCTTCTGTGAACAGGCTT yielded a sensor-assay potency score (higher = more potent) of -0.554.

The sequences below were run against TACR1 in the same assay as above. Conditions: shRNA.
TAGTTCGTCACTGTCCTCATTC showed a sensor-assay potency score (higher = more potent) of -0.77. TAGATCAGCACAGTCACACAGA showed a sensor-assay potency score (higher = more potent) of -0.182. TAGAACAGGCCGTAGTACCATT showed a sensor-assay potency score (higher = more potent) of -1.05. Work on TCGTTGTGGACAGCATAGGTGA yielded a sensor-assay potency score (higher = more potent) of -1.11. TCGATCATGCACACGACTCTGC was tested, and the sensor-assay potency score (higher = more potent) was 0.106. With TTGAGTAGTAGCCCTGGGGGAA the sensor-assay potency score (higher = more potent) was -0.65. TAGGTGAAGTTCACCACTGTAT gave a sensor-assay potency score (higher = more potent) of -0.204. With TTCGTCACTGTCCTCATTCTTT the sensor-assay potency score (higher = more potent) was -0.603. For TTTCTCATAAATCTTGTTCGGA, the sensor-assay potency score (higher = more potent) was 0.392. In the case of TGGTCTTGGAGTCACTTCGTGA, the sensor-assay potency score (higher = more potent) is reported as -1.54. TTCTCATAAATCTTGTTCGGAT gave a sensor-assay potency score (higher = more potent) of -0.905. Sequence TGACTTTGTACACACTGCCCTG has a sensor-assay potency score (higher = more potent) of -1.2.

These sequences were tested against TAF3 in the same assay as above. Conditions: shRNA.
TTTGGGAGTAGTACACTCCGGG showed a sensor-assay potency score (higher = more potent) of 0.0818. For TTCTTGAGAAGACACAATGGGT, the sensor-assay potency score (higher = more potent) was -1.17. Sequence TTGTCCTTCTTCTTGTTCGCAC has a sensor-assay potency score (higher = more potent) of 0.171. Sequence TTCAGCTTCAGGACTATCCAGT has a sensor-assay potency score (higher = more potent) of -0.217. TTTCACTTTATCCTTCTCCTTA was tested, and the sensor-assay potency score (higher = more potent) was 0.0178. AATAACACAACATCTAGCGTGT gave a sensor-assay potency score (higher = more potent) of 0.896. With TTTATCTGCTACCACAGCCTTT the sensor-assay potency score (higher = more potent) was -0.868. TTCTTGTTCGCACACTTGGGGC showed a sensor-assay potency score (higher = more potent) of -1.41. TATCTTTATCTTTCTTGCCTTT was tested, and the sensor-assay potency score (higher = more potent) was -0.809.
